The source of these data is the antibiotic and cytotoxicity screens of Wong et al. (2023).

In all, about 39,000 compounds went through this assay and about 3,300 (8.5%) were called active. The sample holds actives, similar compounds and a random draw of the others, so the mix is not that of the screen.

In the test the test system is HepG2. The test can be described thus: cytotoxicity call (relative viability < 0.9). To be noted: 10 µM.
Take `C[C@H](CO)N1C[C@H](C)[C@@H](CN(C)S(=O)(=O)c2cccs2)Oc2ccc(NC(=O)Cc3ccccc3)cc2C1=O`: the cytotoxicity call is “inactive”. The result for `CCCN(C)C[C@H]1Oc2cc(C#Cc3cccc(OC)c3)ccc2S(=O)(=O)N([C@@H](C)CO)C[C@H]1C` reads “inactive”; that for `C[C@H](CO)N1C[C@H](C)[C@H](CN(C)S(=O)(=O)c2ccccc2)Oc2ccc(NC(=O)c3ccncc3)cc2CC1=O`, “inactive”; that for `C[N+](C)(C)CCCCNC(=O)[C@H]1C[C@H]2C(=O)N[C@@H](Cc3ccccc3)C(=O)N2[C@H]1c1cccc(OCCO)c1`, “inactive”. Next, `Cc1noc(C)c1NC(=O)Nc1ccc2c(c1)C(=O)N([C@H](C)CO)C[C@H](C)[C@H](CN(C)S(=O)(=O)c1ccc(F)cc1)OCCCC[C@H](C)O2`: “inactive”; `Cc1noc(C)c1S(=O)(=O)Nc1cccc2c1O[C@@H](CN(C)C(=O)Nc1ccccc1)[C@@H](C)CN([C@H](C)CO)C2=O`: “inactive”; `C[C@H]1CN([C@@H](C)CO)C(=O)Cc2cc(NC(=O)Nc3ccc(Cl)c(Cl)c3)ccc2O[C@H]1CN(C)S(=O)(=O)c1ccc(Cl)cc1`: “active”. Regarding `C[C@H](CO)N1C[C@H](C)[C@@H](CN(C)C(=O)Nc2ccccc2)Oc2ccc(NC(=O)Cn3cnnn3)cc2CC1=O`, the cytotoxicity call was “inactive”.

For the compound `C[C@H](CO)N1C[C@H](C)[C@@H](CN(C)Cc2ccc(C(F)(F)F)cc2)OCCCC[C@H](C)Oc2ccc(NC(=O)C3CCCCC3)cc2C1=O`, the cytotoxicity call was “inactive”. For `COc1ccc(-c2cc(=O)c3c(O)c(OC)c(O[C@H]4O[C@H](CO[C@@H]5O[C@@H](C)[C@H](O)[C@@H](O)[C@H]5O)[C@@H](O)[C@H](O)[C@H]4O)cc3o2)cc1`, the cytotoxicity call is “inactive”. The result for `CN(C(=O)CN(CCO)CC(=O)N(C)C(C)(C)Cc1ccccc1)C(C)(C)Cc1ccccc1` reads “active”; that for `O=C1c2ccccc2C(=O)c2c1ccc(O)c2O`, “inactive”; that for `C[C@@H]1CCCCO[C@@H](CN(C)C(=O)Nc2ccccc2)[C@@H](C)CN([C@H](C)CO)C(=O)c2cc(NC(=O)Nc3cccc4ccccc34)ccc2O1`, “inactive”. Next, `C[C@@H]1CN([C@H](C)CO)C(=O)Cc2cc(NC(=O)Nc3cccc4ccccc34)ccc2O[C@H]1CN(C)C(=O)Nc1cccc2ccccc12`: “inactive”; `COc1cccc(NC(=O)N(C)C[C@H]2Oc3cc(C#Cc4ccncc4)ccc3S(=O)(=O)N([C@@H](C)CO)C[C@H]2C)c1`: “active”.

As for `COc1ccc(NC(=O)Nc2ccc3c(c2)C(=O)N([C@@H](C)CO)C[C@@H](C)[C@@H](CN(C)Cc2ccc(C(F)(F)F)cc2)OCCCC[C@H](C)O3)cc1`, the cytotoxicity call was “active”. The result for `COc1ccc(C=CC(=O)O)cc1OC` reads “inactive”; that for `COc1ccccc1S(=O)(=O)N[C@@H]1C=C[C@@H](CC(=O)N2CCN(C)CC2)O[C@@H]1CO`, “inactive”. The result for `Cn1cc(S(=O)(=O)Nc2ccc3c(c2)OCCO3)c(=O)n(C)c1=O` reads “inactive”; that for `Cc1ccc(-c2ccc3c(c2)O[C@H](CN(C)C(=O)NC(C)C)[C@H](C)CN([C@@H](C)CO)S3(=O)=O)cc1`, “inactive”. The result for `CC(=O)N[C@H]1[C@H](O[C@H]2CC[C@]3(C)[C@H]4CC=C5[C@@H]6CC(C)(C)CC[C@]6(C(=O)O[C@H]6OC[C@@H](O)[C@@H](O)[C@@H]6O)[C@@H](O)C[C@@]5(C)[C@]4(C)CC[C@H]3C2(C)C)O[C@H](CO[C@H]2OC[C@@H](O)[C@@H](O[C@H]3OC[C@@H](O)[C@@H](O)[C@@H]3O)[C@@H]2O)[C@@H](O[C@@H]2O[C@@H](C)[C@H](O)[C@@H](O)[C@H]2O[C@@H]2O[C@@H](C)[C@H](O)[C@@H](O)[C@H]2O)[C@@H]1O` reads “active”; that for `C[C@@H]1CN([C@@H](C)CO)C(=O)c2cc(NC(=O)Cc3ccccc3)ccc2O[C@@H](C)CCCCO[C@H]1CN(C)S(=O)(=O)c1ccc(Cl)cc1`, “inactive”.

With `Cc1cc(C)c2nnc(SCC(=O)O)n2n1`, the cytotoxicity call was “inactive”.

Consider `C[C@@H]1CCCCO[C@H](CN(C)Cc2ccc(C(F)(F)F)cc2)[C@H](C)CN([C@H](C)CO)C(=O)c2cc(NC(=O)Nc3ccc(F)cc3)ccc2O1`, for which the cytotoxicity call was “active”. Next, `C[C@H](CO)N1C[C@H](C)[C@H](CN(C)Cc2ccc(C(F)(F)F)cc2)OCCCC[C@H](C)Oc2ccc(NC(=O)C3CCCCC3)cc2C1=O`: “inactive”; `C[C@@H]1CN([C@H](C)CO)C(=O)c2cccc(NC(=O)CCCCCC(=O)Nc3ccccc3N)c2O[C@H]1CN(C)Cc1ccc(-c2ccccc2)cc1`: “inactive”. With `Cc1noc(C)c1S(=O)(=O)Nc1ccc2c(c1)C(=O)N([C@H](C)CO)C[C@@H](C)[C@H](CN(C)C(=O)Nc1ccc(F)cc1)OCCCC[C@@H](C)O2`, the cytotoxicity call was “inactive”. Take `C[C@@H]1CN([C@@H](C)CO)C(=O)c2cc(NC(=O)Nc3ccccc3)ccc2O[C@@H](C)CCCCO[C@H]1CN(C)S(=O)(=O)c1cccc(F)c1`: the cytotoxicity call was “inactive”. The result for `Cc1noc(C)c1S(=O)(=O)N(C)C[C@@H]1Oc2ccc(NS(=O)(=O)c3cccs3)cc2CC(=O)N([C@H](C)CO)C[C@@H]1C` reads “inactive”.

`Cc1ccc(S(=O)(=O)N(C)C[C@@H]2Oc3ccc(NS(=O)(=O)c4cn(C)cn4)cc3C(=O)N([C@@H](C)CO)C[C@H]2C)cc1`: the cytotoxicity call is “inactive”. The result for `Clc1ccc(Cn2cccc2)cn1` reads “inactive”. Next, `C[C@@H]1CN([C@@H](C)CO)C(=O)c2c(c3ccccc3n2C)-c2ccccc2CO[C@@H]1CN(C)Cc1ccc(Cl)c(Cl)c1`: “inactive”. Regarding `O=C(C[C@H]1C[C@H]2c3cc(NS(=O)(=O)c4ccc(F)cc4)ccc3O[C@H]2[C@H](CO)O1)NCc1cccnc1`, the cytotoxicity call was “inactive”. Turning to `c1ccc2c(CSc3nc4ccccc4s3)cccc2c1`, the cytotoxicity call was “inactive”. Next, `CC(C)=CCCC(C)=CCO`: “active”. With `C[C@@H]1CCCCO[C@H](CN(C)C(=O)Nc2ccc(C(F)(F)F)cc2)[C@H](C)CN([C@H](C)CO)C(=O)c2cc(NS(=O)(=O)c3ccccc3)ccc2O1`, the cytotoxicity call was “active”. With `C[C@@H]1CN([C@@H](C)CO)C(=O)c2cccc(NC(=O)Nc3ccccc3)c2O[C@@H]1CN(C)S(=O)(=O)c1cn(C)cn1`, the cytotoxicity call was “inactive”. `CNC(=O)C(=O)Nc1ccc(C)c(F)c1`: the cytotoxicity call was “inactive”. Next, `C[C@H]1CCCCO[C@H](CN(C)S(=O)(=O)c2cn(C)cn2)[C@@H](C)CN([C@@H](C)CO)C(=O)c2cc(NC(=O)CCCN(C)C)ccc2O1`: “inactive”.

As to `C[C@H]1CCCCO[C@H](CN(C)Cc2ccccc2)[C@@H](C)CN([C@@H](C)CO)C(=O)c2cc(NC(=O)c3ccncc3)ccc2O1`, the cytotoxicity call was “inactive”. With `CCS(=O)(=O)NCC[C@H]1CC[C@H](NS(=O)(=O)c2cccc(F)c2)[C@@H](CO)O1`, the cytotoxicity call was “inactive”. The result for `COc1ccc(NC(=O)N[C@@H]2CC[C@@H](CCNC(=O)CN3CCOCC3)O[C@@H]2CO)cc1` reads “inactive”; that for `C[C@H]1CN([C@@H](C)CO)C(=O)Cc2cc(NC(=O)c3ccncc3)ccc2O[C@H]1CN(C)Cc1ccc(-c2ccccc2)cc1`, “active”; that for `Cc1noc(C)c1S(=O)(=O)N(C)C[C@@H]1OCc2cn(nn2)CCCC(=O)N([C@H](C)CO)C[C@@H]1C`, “inactive”. Next, `C[C@H]1CN([C@@H](C)CO)S(=O)(=O)c2ccc(C#Cc3ccncc3)cc2O[C@H]1CN(C)C(=O)Nc1ccc2c(c1)OCO2`: “active”; `COc1ccc(NC(=O)Nc2ccc3c(c2)C(=O)N([C@H](C)CO)C[C@@H](C)[C@@H](CN(C)Cc2ccccc2)OCCCC[C@H](C)O3)cc1`: “inactive”. For the compound `C[C@@H]1CN([C@@H](C)CO)C(=O)Cc2cc(NC(=O)Cn3cnnn3)ccc2O[C@@H]1CN(C)S(=O)(=O)c1ccc(F)cc1`, the cytotoxicity call is “inactive”. Consider `C[C@@H]1CN([C@@H](C)CO)C(=O)c2cc(NC(=O)CCN3CCOCC3)ccc2O[C@@H]1CN(C)Cc1ccncc1`, for which the cytotoxicity call was “inactive”. The result for `CC(C)N1C[C@@H](CN(C)Cc2ccc(Oc3ccccc3)cc2)Oc2c(NC(=O)c3ccncc3)cccc2C1=O` reads “active”; that for `CC(=O)Nc1cc(C(C)C)c(C(C)C)cc1C(C)C`, “inactive”; that for `COc1ccc(CN(C)C[C@H]2OCCCC[C@H](C)Oc3ccc(NC(=O)Nc4ccc(C(F)(F)F)cc4)cc3C(=O)N([C@H](C)CO)C[C@@H]2C)cc1`, “active”. The result for `CCOC(=O)c1cc(C(=O)OCC)n(C)n1` reads “inactive”.

On to `COc1ccc(S(=O)(=O)N(C)C[C@@H]2OCCCC[C@H](C)Oc3ccc(NC(=O)Nc4ccc(C(F)(F)F)cc4)cc3C(=O)N([C@@H](C)CO)C[C@@H]2C)cc1`, for which the cytotoxicity call was “active”. The result for `NC(=O)CN1C(=O)C(=O)c2cc(Cl)ccc21` reads “inactive”; that for `O=C(Cc1ccncc1)Nc1ccc2c(c1)[C@@H]1C[C@H](CC(=O)N3CCc4ccccc4C3)O[C@H](CO)[C@@H]1O2`, “inactive”; that for `COCCNCCn1cnc2c1c(=O)[nH]c(=O)n2C`, “inactive”.

As to `CO[C@@H](CN(C)C(=O)Nc1ccc(C(F)(F)F)cc1)[C@H](C)CN(Cc1ccccc1Cl)[C@H](C)CO`, the cytotoxicity call was “inactive”.

With `Cc1noc(C)c1S(=O)(=O)Nc1ccc2c(c1)CC(=O)N([C@H](C)CO)C[C@@H](C)[C@@H](CN(C)C(=O)Nc1ccccc1)O2`, the cytotoxicity call is “inactive”. The result for `COc1ccc(S(=O)(=O)N(C)C[C@@H]2Oc3cc(C#CC4CCCC4)ccc3S(=O)(=O)N([C@H](C)CO)C[C@@H]2C)cc1` reads “inactive”. On to `COc1ccc(NC(=O)Nc2ccc3c(c2)C(=O)N([C@@H](C)CO)C[C@H](C)[C@@H](CN(C)Cc2ccccc2)OCCCC[C@@H](C)O3)cc1`, for which the cytotoxicity call was “inactive”. Turning to `CC(C)Oc1cccc(CC(=O)N2CCC[C@](CC[N+]34CCC(c5ccccc5)(CC3)CC4)(c3ccc(Cl)c(Cl)c3)C2)c1`, the cytotoxicity call is “inactive”. The result for `Cc1noc(C)c1NC(=O)Nc1ccc2c(c1)C(=O)N([C@H](C)CO)C[C@@H](C)[C@H](CN(C)C(=O)Nc1ccccc1)OCCCC[C@@H](C)O2` reads “inactive”; that for `C[C@@H]1CCCCO[C@H](CN(C)CC2CCCCC2)[C@H](C)CN([C@H](C)CO)C(=O)c2cc(NC(=O)Nc3ccc(C(F)(F)F)cc3)ccc2O1`, “active”; that for `C[C@@H]1CCCCO[C@@H](CN(C)S(=O)(=O)c2ccc(Cl)cc2)[C@@H](C)CN([C@H](C)CO)C(=O)c2cc(NC(=O)NC3CCCCC3)ccc2O1`, “inactive”. `C[C@@H]1CCCCO[C@H](CN(C)C(=O)Nc2ccc(F)cc2)[C@H](C)CN([C@H](C)CO)C(=O)c2cc(NS(=O)(=O)c3cccs3)ccc2O1`: the cytotoxicity call was “inactive”. Next, `CN1CCN(C(=O)C[C@@H]2CC[C@H]3[C@@H](COC[C@H](O)CN3CC3CCCC3)O2)CC1`: “inactive”. In the case of `Cc1ccc(S(=O)(=O)Nc2ccc3c(c2)C(=O)N([C@H](C)CO)C[C@@H](C)[C@@H](CN(C)Cc2ccc(C(F)(F)F)cc2)O3)cc1`, the cytotoxicity call was “active”.

Consider `N#Cc1cn(C2CCCCC2)c(=O)[nH]c1=O`, for which the cytotoxicity call was “inactive”. For the compound `C[C@@H]1CN([C@H](C)CO)C(=O)c2cc(NS(C)(=O)=O)ccc2O[C@@H](C)CCCCO[C@H]1CN(C)CC1CC1`, the cytotoxicity call was “inactive”.

`C[C@H]1CN([C@@H](C)CO)C(=O)c2cc(NS(=O)(=O)c3ccccc3)ccc2O[C@H]1CN(C)Cc1ccc(Cl)c(Cl)c1`: the cytotoxicity call was “inactive”.
